An excerpt weighted towards active compounds, which were near 3.5% of everything screened.
FBW7 activator: human FBW7 E3 ligase activation, primary screen; Q969H0; 650,000 tested, 0.13% active; AlphaScreen FBW7–phospho-cyclin E peptide binding, activator screen; normalized activity (activation), % at 26.1 µM; in the data active = normalized activity above about 1.9%;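 also: purified mutant Fbw7 with reduced substrate affinity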
TEAD-YAP block: TEAD-YAP interaction inhibition. 640,000 tested, 1.4% active. HEK-TIYL cells, TEAD-Gal4/YAP UAS-luciferase luminescence. inhibition, % at 9.12 µM. AID 1259422; in the data active = inhibition above about 32%;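 also: 0% = median of test compound wells and 100% = reference inhibitor wells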
MITF primary: inhibitors of human MITF; O75030; AlphaScreen MITF homodimerization, bead proximity signal; inhibition, % at 2.6 µM; 650,000 tested, 0.91% active; in the data active = inhibition above about 50%;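 also: 0% = vehicle wells with protein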
Target sequence (O75030 whole entry, looked up): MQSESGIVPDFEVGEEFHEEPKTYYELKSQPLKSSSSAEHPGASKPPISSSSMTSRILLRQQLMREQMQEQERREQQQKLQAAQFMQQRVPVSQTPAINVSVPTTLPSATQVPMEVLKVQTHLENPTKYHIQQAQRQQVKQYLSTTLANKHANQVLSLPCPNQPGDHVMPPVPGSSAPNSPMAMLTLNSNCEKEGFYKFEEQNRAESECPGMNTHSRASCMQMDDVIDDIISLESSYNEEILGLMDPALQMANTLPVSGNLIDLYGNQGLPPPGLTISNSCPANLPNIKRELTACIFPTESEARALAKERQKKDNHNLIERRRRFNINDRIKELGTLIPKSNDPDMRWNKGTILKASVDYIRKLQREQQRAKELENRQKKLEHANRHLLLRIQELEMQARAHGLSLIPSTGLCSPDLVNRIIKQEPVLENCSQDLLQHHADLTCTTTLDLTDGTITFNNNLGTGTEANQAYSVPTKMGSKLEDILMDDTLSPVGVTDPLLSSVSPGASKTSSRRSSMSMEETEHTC
GPR151 ag: activates the human receptor GPR151 | Q8TDV0 | PathHunter beta-arrestin GPR151 cells, luminescence | activation, % at 11.2 µM | 650,000 tested, 1% active | AID 1508602; in the data active = activation above about 4.9%;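 also: 0% = median of compound wells and 100% = cells with positive control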
The depositor's hits bear a star.

SMILES | FBW7 activator | TEAD-YAP block | MITF primary | GPR151 ag
CNC(=O)c1ccccc1Nc1cc(NC(=O)C2CCc3ccccc32)ncc1C(F)(F)F (stereo not given) | 0 | 79* | 16 | -2
Cc1ccc(-c2cnc3ccc(NC4CCC(O)CC4)nn23)cc1C (stereo not given) | 0 | -7 | -21 | 0
N#Cc1ccsc1NC(=O)/C=C/c1ccccc1 | 0 | 64* | -13 | -11
O=C1CN(C(=O)CN2CCC(n3nnc4cc(F)ccc43)CC2)c2ccccc2N1 | 0 | 7 | -3 | 0
CC(NC(=O)c1ccc(N2CCC(NCc3ccccn3)CC2)cc1)c1ccccc1 (stereo not given) | 0 | -3 | 23 | -1
COc1cc(C(Nc2cc(C)ccn2)c2ccc3ccc(C)nc3c2O)cc(OC)c1OC (stereo not given) | 0 | 68* | 21 | 1
COC(=O)C1C(=O)C2=C(CC1C)NC(=O)CC2c1cc(OC)c(O)c([N+](=O)[O-])c1 (stereo not given) | 0 | -4 | -8 | 0
CCCCCn1nc(C(=O)NN)c2ccccc2c1=O | 0 | -7 | -8 | -1
CCOc1ccc(C(=O)Nc2cccc(C)n2)cc1 | 0 | 43* | 9 | -9
CC1=CC(=O)C(N2CCC(Cc3ccccc3)CC2)=CC1=O | 0 | 4 | 60* | -2
Cc1ccc(N=Cc2ccccc2O)cc1F | 1 | 0 | 27 | 1
COc1cccc(/C=N/NC(=O)c2nnn(-c3nonc3N)c2-c2ccccc2)c1O | 0 | 15 | 18 | -1
CN1CCCC(OC(=O)c2cc(Cl)ccc2Cl)C1 (stereo not given) | 0 | -6 | -6 | 0
Cc1ccc(C)c(S(=O)(=O)Oc2ccccc2C(=O)OCC(=O)Nc2cc(C)on2)c1 | 0 | 39* | 2 | 0
COc1cccc(/C=C2\C(=O)ON=C2C)c1OCc1ccccc1Cl | 0 | -17 | 74* | 0
COc1cccc(C2C=C(c3ccc(C)cc3)Nc3nnnn32)c1 (stereo not given) | 0 | 32* | 4 | 0
COc1ccc(-c2cc(C(=O)N/N=C/c3c(C)[nH]c4ccccc34)[nH]n2)cc1OC | 0 | 45* | 9 | 1
O=C(CN1C(=O)CSC1=O)c1ccc(Cl)cc1 | 0 | 0 | -6 | 1
CCOc1ccccc1NC(=O)c1c(N)sc2c1CCCC2 | 0 | 15 | -22 | 0
N[C@H](Cc1ccc(F)cc1)c1nc2ccc(-c3cn[nH]c3)cc2c(=O)[nH]1 | 0 | 81* | 28 | 1
COc1cc(/C=C2\N=C(c3ccc(Cl)c([N+](=O)[O-])c3)OC2=O)ccc1OC(C)=O | 0 | 3 | -7 | 2
CN(C)c1ccc(/C=C/C(=O)/C=C/c2ccco2)cc1 | 1 | -4 | 63* | -1
c1ccc2c(NC3CCCC3)nc(N3CCNCC3)nc2c1 | 0 | -5 | 2 | 2
Cc1cc(C)nc(/N=C(\N)Nc2cccc(N)c2)n1 | 0 | 14 | 12 | -1
O=C(c1cc(COc2cccc3cnccc23)on1)N1CCCC(CCCO)C1 (stereo not given) | 0 | 65* | 10 | 0
SMILES | FBW7 activator | TEAD-YAP block | MITF primary | GPR151 ag
Cc1ccc(OCCn2ccnc2)c(C)c1 | 0 | 6 | 0 | -1
CS(=O)(=O)N1CC=C[C@H]1C(=O)NCc1ccco1 | 0 | -3 | 1 | -1
CCOCCOC(=O)C1=C(C)NC(=O)CC1c1cccc(Cl)c1Cl (stereo not given) | 0 | -1 | 11 | 0
CCNc1nc(NCC)nc(Sc2ccc([N+](=O)[O-])cc2[N+](=O)[O-])n1 | 0 | 51* | 1 | 0
CC(C)[C@@H]1NC(=O)[C@@H]2C[C@H](NCc3ccc(F)cc3F)CN2C1=O | 0 | 10 | -6 | 1
Cc1cccc(N2CCN(C(=O)c3c(-c4ccccc4)noc3C)CC2)c1C | 0 | 53* | -7 | 0
Fc1ccc(Nc2ccn3ncc(-c4ccsc4)c3n2)cc1Cl | 2.0* | 5 | -3 | 1
O=C1/C(=C\N(C(=O)c2ccccc2)c2ccccc2)Sc2ccccc21 | 0 | 3 | -1 | -3
Cc1ccnc(NC(=S)NC(=O)c2ccc(Cl)cc2)c1 | 0 | -56 | 6 | -1
COC(=O)c1ccc(C)c(NS(=O)(=O)c2ccc(Br)cc2)c1 | 0 | 45* | -12 | -1
CC(C)(C)c1ccccc1OCC(=O)NN | 0 | 36* | -5 | 0
O=C(N/N=C/c1ccc(O)cc1)c1n[nH]c2c1CCC2 | 0 | 59* | -13 | -4
CCOC(=O)C1CCN(C(=O)COCC(=O)N2CCC(C(=O)OCC)CC2)CC1 | 0 | -4 | 4 | 2
COc1ccc(CCNC(=O)c2sc3ncnc(N4CCN(c5ccccc5OC)CC4)c3c2C)cc1OC | 0 | 14 | 18 | -1
O=C(NC1CCCCCC1)C1CC(=O)N(C2CCCCCC2)C1 (stereo not given) | 0 | 8 | 7 | 1
COc1ccc(O)c(-c2ccncn2)c1 | 0 | -12 | -10 | -1
COc1cccc(-c2cnc3ccc(NC4CCC(O)CC4)nn23)c1 (stereo not given) | -1 | 64* | -8 | 0
O=C1c2ccc(N3CCOCC3)c3c(N4CCOCC4)ccc(c23)C(=O)N1c1ccccc1 | 0 | 14 | 10 | 1
Cc1cc(OCCCNCCN)ccc1C(C)C | 0 | -2 | -2 | -2
Cc1ccc(Nc2nc(-c3ccc(O)cc3)cs2)nc1 | 0 | 33* | -16 | 1
COc1ccc(Nc2ccnc3c(-c4ccc(O)cc4)cnn23)cn1 | 0 | 91* | -15 | -2
O=[N+]([O-])c1ccccc1-c1cnn(-c2ccccc2)c1 | 0 | -52 | 9 | -1
Cc1ncc2c(c1CNC(=O)Cc1cccs1)CCN(C(=O)CCC1CCCC1)C2 | 0 | -8 | 9 | 0
CC[C@H](C)[C@H](NC(N)=O)C(=O)NNC(=O)c1nn(CC)c(=O)c2ccccc12 | 0 | 5 | -5 | 0
CCN1CCN(CCOc2cccc3ccccc23)CC1 | 0 | 14 | -17 | 0
COC(=O)c1ccc(NC(=O)c2ccc(OC)cc2OC)cc1 | 0 | -15 | 8 | -1
CCOc1ccccc1C(=O)Nc1nnc(CCc2ccccc2)s1 | 0 | 34* | -5 | -2
CC(CCc1ccccc1)NCCNC(=O)c1cccs1 (stereo not given) | 0 | 1 | 34 | -1
Cc1nc2ccccn2c1C(=O)NCc1ccccc1Oc1ccccc1 | 1.9* | 3 | 21 | -1
CCOC(=O)N1CCc2c(sc(NC(=O)c3cccc(Br)c3)c2C#N)C1 | 0 | 42* | -13 | 0
